Source: PubChem BioAssay (National Center for Advancing Translational Sciences (NCATS))
USP2a inh = inhibitors of human ubiquitin-specific protease USP2a; actives 0.01% (n = 330,000); Potency, µM (highest dose often 38.3 µM), most hits filed as inhibitors; USP2 core, Ub-CHOP2 coupled fluorogenic reporter, 485/531; O75604
Target sequence (O75604 whole entry, looked up): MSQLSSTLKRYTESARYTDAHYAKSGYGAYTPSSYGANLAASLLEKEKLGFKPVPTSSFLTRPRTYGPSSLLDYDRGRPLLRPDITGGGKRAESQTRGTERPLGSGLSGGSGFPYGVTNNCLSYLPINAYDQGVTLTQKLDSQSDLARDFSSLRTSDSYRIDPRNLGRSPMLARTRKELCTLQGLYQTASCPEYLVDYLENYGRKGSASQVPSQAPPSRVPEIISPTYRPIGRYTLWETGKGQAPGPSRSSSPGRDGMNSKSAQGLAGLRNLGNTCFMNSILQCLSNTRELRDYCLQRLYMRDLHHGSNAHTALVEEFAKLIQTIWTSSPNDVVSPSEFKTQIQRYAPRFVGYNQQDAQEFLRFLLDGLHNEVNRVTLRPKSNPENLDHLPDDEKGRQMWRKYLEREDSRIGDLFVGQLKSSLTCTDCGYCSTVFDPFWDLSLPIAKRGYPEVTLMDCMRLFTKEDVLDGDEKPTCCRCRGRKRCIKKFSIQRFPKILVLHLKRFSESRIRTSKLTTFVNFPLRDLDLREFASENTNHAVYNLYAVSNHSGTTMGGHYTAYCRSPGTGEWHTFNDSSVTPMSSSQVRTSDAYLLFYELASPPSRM
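Cell-free coupled assay: 10nM USP2 core preincubated 30min RT with compound in Tris-HCl pH 8.0/CaCl2/CHAPS buffer, then 25nM Ub-CHOP2 and 25nM reporter substrate; fluorescence (Ex 485/Em 531) read after 60min RT, normalized to NEM inhibition, concentration-response curves fitted.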
PI5P4K alpha inh = PI5P4K alpha (human) kinase inhibition; P48426; PI5P4Kalpha enzyme, ADP-Glo luminescence, 60 min; active compounds read low; actives 1.2% (n = 330,000); max response, %; active means max response of -50% or lower; inconclusive means between -30% and -50%; inactive means -30% or higher; further: value at the top dose of about 77 µM
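Luminescence from ADP-Glo served as readout of PI5P4Kalpha activity in a qHTS format. Reaction: enzyme, substrate, compound, ATP at 5 microM final, 60 min at RT.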
WRN inhibitor = blocks human WRN helicase. WRN helicase unwinding, fluorescent forked duplex, kinetic. Potency, µM (highest dose often 114 µM), most hits filed as inhibitors. actives 0.46% (n = 360,000). Q14191; further: nearly all actives have a fitted effect of over 55% in size
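WRN at 20 nM final was preincubated with compound for 15 min at room temperature; reaction started with 100 nM forked duplex oligonucleotide carrying fluorophore and quencher plus 2 mM ATP (final). Unwinding followed kinetically by red fluorescence (ex 525/em 598 nm).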
USP1 inh = USP1/UAF1 (human) deubiquitinase inhibition; AID 743255; actives 0.23% (n = 390,000); recombinant USP1/UAF1, Ub-Rhodamine cleavage fluorescence; Potency, µM (series often up to 57.1 µM), most hits filed as inhibitors; O94782; further: nearly all actives have a fitted effect of over 60% in size
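Step one: compound is pinned into 1nM USP1/UAF1 in HEPES pH 7.8 buffer with TCEP. Step two: 15 min room-temperature incubation. Step three: Ub-Rho (150nM final) starts cleavage, tracked by fluorescence over six one-minute reads.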
PLK1 PBD inh = inhibitors of human PLK1 polo-box domain binding | P53350 | Plk1 PBD binding of FITC phosphopeptide, fluorescence polarization | Potency, µM, actives largely listed as inhibitors | actives 2.8% (n = 360,000); further: series mostly up to about 57 µM; nearly all actives have a fitted effect of over 65% in size
ADP-Glo interf = interferes with ADP-Glo detection without enzyme present | ADP-Glo detection counter-screen, luciferase luminescence, no enzyme | shares compounds with PI5P4K alpha inh | 1,100 tested, under 10 active | AID 743285 | Potency, µM (titrated, usually from 76.9 µM), usual class: inhibitors
Of the large screens only hits and unclear results are named; the others gave an inactive call (follow-up assays come after a bar, where shown). In the library only some 3.3% were active in any assay of this set; here they are far more common. Unless noted, the call rests on the fitted dose curve; in most records, active means well fitted curve in the direction sought with a large enough effect; inconclusive means small, poorly fitted or top-dose-only effect, or another doubt; inactive means no such curve, though single readings can be large; an effect the other way counts as inactive or inconclusive.

Cc1ccc(-c2csc(NC(=O)c3ccc(F)cc3)c2C(=O)O)cc1	PI5P4K alpha inh -61 | ADP-Glo interf inactive
CCCCOc1c(Br)cc(/C=C2\N=C(C)OC2=O)cc1OCC	none (no result: PI5P4K alpha inh)
Cc1ccc2[nH]c(C)c(/C=C/c3cc[n+](C)cc3)c2c1	USP2a inh inconclusive, USP1 inh inconclusive
CCNC(=O)COC(=O)c1cc(-c2ccco2)nc2ccccc12	PI5P4K alpha inh -78, PLK1 PBD inh inconclusive | ADP-Glo interf inactive
Cc1ccc2ccccc2[n+]1CCCS(=O)(=O)[O-]	none
CC(NC(=O)CN1c2cccc3cccc(c23)S1(=O)=O)c1ccc(S(N)(=O)=O)cc1 (stereo unspecified)	PI5P4K alpha inh -55, WRN inhibitor inconclusive | ADP-Glo interf inactive
Nc1nc(-c2ccco2)c(-c2ccco2)s1	PI5P4K alpha inh inconclusive
c1ccc(CNc2nc(NCC3CC3)nc3cc(-c4ccccc4)sc23)cc1	none (no result: USP2a inh, PI5P4K alpha inh, USP1 inh) | ADP-Glo interf inactive
CCOc1cc(/C=C/C(=O)O)ccc1OCc1ccccc1	none
O=C(COC(=O)Cc1ccsc1)Nc1cccc(F)c1	PI5P4K alpha inh -56 | ADP-Glo interf inactive
CCCCC(=O)NC(c1ccc(N(CC)CC)cc1)c1ccc2cccnc2c1O (stereo unspecified)	none
Cc1cc(Nc2ccccc2C(=O)O)n2ncnc2n1	none (no result: USP2a inh, PI5P4K alpha inh) | ADP-Glo interf inactive
Cc1cccc(N=C2NC(=O)/C(=C/c3cccnc3)S2)c1C	none
Cc1ccc(-c2cc(C(=O)NCc3ccco3)c3ccccc3n2)o1	PI5P4K alpha inh -88, WRN inhibitor 56µM, PLK1 PBD inh inconclusive | ADP-Glo interf inactive
COc1ccc(CCNC(=O)CNCC(c2ccccc2)N(C)C)cc1OC (stereo unspecified)	none | ADP-Glo interf inactive
COc1ccccc1CNc1nc(NCc2ccc(C(C)C)cc2)c2sccc2n1	none (no result: USP2a inh, PI5P4K alpha inh, USP1 inh) | ADP-Glo interf inactive
Cc1csc(NC(=O)c2cc(-c3ccco3)nc3ccccc23)n1	PI5P4K alpha inh -57, WRN inhibitor inconclusive, PLK1 PBD inh 24µM | ADP-Glo interf inactive
CN(Cc1ccccc1)C(=O)c1csc([C@H]2C[C@H](O)[C@@H](CO)O2)n1	none (no result: USP2a inh, USP1 inh) | ADP-Glo interf inactive
CCOC(=O)c1cnc2ccccc2c1Nc1cccc(OC)c1	none (no result: USP2a inh, PI5P4K alpha inh, WRN inhibitor, PLK1 PBD inh)
Cc1cc(C)c2c(N)c(C(=O)Nc3c(C)n(C)n(-c4ccccc4)c3=O)sc2n1	none | ADP-Glo interf inactive
CCCCC[n+]1cccc2c3ccccc3ccc21	none
COc1ccc2[nH]c(=O)c(-c3nnn(-c4ccccc4)n3)cc2c1	none
NC(=O)C1CCN(c2cc(Cl)nc(N)n2)CC1	PI5P4K alpha inh -53, PLK1 PBD inh 8.4µM | ADP-Glo interf inactive
Cc1cc(C(=O)Nc2sccc2C#N)c2ccccc2n1	PI5P4K alpha inh -73 | ADP-Glo interf inactive
CCN(C(=O)C1CCN(S(=O)(=O)c2ccc3c(c2)CCCN3C(=O)C2CCC2)CC1)c1cccc(C)c1	none (no result: USP2a inh, PI5P4K alpha inh, WRN inhibitor, PLK1 PBD inh)
CC(C)c1ccc(CNc2nc(NCC3CC3)nc3ccsc23)cc1	none (no result: USP2a inh, PI5P4K alpha inh, USP1 inh) | ADP-Glo interf inactive
COc1ccc(OC)c(NC2=C(c3ccccc3)C(=O)c3ccccc32)c1	none (no result: USP2a inh, PI5P4K alpha inh, WRN inhibitor, PLK1 PBD inh)
OCc1ccc(O)c2ncccc12	none
Oc1ccc(CNc2ccccc2F)c2cccnc12	PI5P4K alpha inh inconclusive, PLK1 PBD inh 3.4µM | ADP-Glo interf inactive
O=C(Nc1nccs1)c1cc(-c2ccco2)nc2ccccc12	PI5P4K alpha inh -86, WRN inhibitor inconclusive | ADP-Glo interf inactive
COCCn1c(SCC(=O)Nc2cccc(S(N)(=O)=O)c2)nc2cc(Cl)ccc2c1=O	PI5P4K alpha inh -63, WRN inhibitor inconclusive, PLK1 PBD inh 7.5µM | ADP-Glo interf inactive
CCOc1ccc(CNC(=O)C2=Cc3cc(Br)ccc3OC2)cc1OC	none (no result: USP2a inh, PI5P4K alpha inh, WRN inhibitor, PLK1 PBD inh)
COc1ccccc1OCC(=O)Nc1ccc2c(c1)OCO2	PI5P4K alpha inh -50, WRN inhibitor inconclusive | ADP-Glo interf inactive
O=C(Nc1nccs1)c1cc(-c2ccccc2)nc2ccccc12	none
O=C(Nc1cccc(S(=O)(=O)NC2=NCCC2)c1)c1cc(-c2ccco2)nc2ccccc12	USP2a inh inconclusive, PI5P4K alpha inh -75, WRN inhibitor inconclusive, USP1 inh inconclusive, PLK1 PBD inh inconclusive | ADP-Glo interf inactive
O=C(N/N=C/c1ccccc1Cl)c1ccncc1	none
COc1ccccc1N(CC(=O)Nc1ccc2c(c1)OCO2)S(=O)(=O)c1ccc(C)cc1	none (no result: USP2a inh, PI5P4K alpha inh, WRN inhibitor, PLK1 PBD inh)
Cc1c(-c2ccc(Cl)cc2)c(=O)oc2c(CN3CCN(CCO)CC3)c(O)ccc12	none (no result: USP2a inh, PI5P4K alpha inh, WRN inhibitor, PLK1 PBD inh)
CC(NC(=O)CN1c2cccc3cccc(c23)S1(=O)=O)c1ccccc1 (stereo unspecified)	none (no result: USP2a inh)
CC(C)CN=Cc1c(O)c([N+](=O)[O-])cc2oc3c(c12)CCCC3	PI5P4K alpha inh inconclusive, WRN inhibitor inconclusive
CC1(C)Cc2c(c(N3CCCC3)[nH]c(=S)c2C#N)CO1	none (no result: PI5P4K alpha inh, WRN inhibitor, USP1 inh, PLK1 PBD inh)
COc1ccc(CC(=O)Nc2sc3c(c2C(=O)Nc2c(C)cccc2C)CCCCC3)cc1	none (no result: USP2a inh, PI5P4K alpha inh, WRN inhibitor, PLK1 PBD inh)
COc1cccc(-c2nc(SCC(=O)NC3CCCC3)c(-c3ccc(F)cc3)[nH]2)c1	none (no result: USP2a inh, PI5P4K alpha inh, WRN inhibitor, PLK1 PBD inh)
COc1cccc(CNC(=O)CN2c3cccc4cccc(c34)S2(=O)=O)c1	PI5P4K alpha inh -65 | ADP-Glo interf inactive
c1csc(CNc2nc(NCC3CCCCC3)c3sccc3n2)c1	none (no result: USP2a inh, PI5P4K alpha inh, USP1 inh) | ADP-Glo interf inactive
CC1=NN(c2ccccc2)C(=O)C1N=Nc1cccc(O)c1 (stereo unspecified)	none
